# Measurements as given in the supplement of paper PMC8253809.
# “And” between values parts separate entries of the source, which are not always exact repeats. Equal entries are not always repeated.
# Columns and labels:
# Assay in all cases: growth inhibition (% activity, log2 RLU normalised to DMSO / staurosporine); higher = more growth inhibition
# Conditions in all cases: 33 µM
# [1] = system: DIPGX29 (H3.3 K27M diffuse intrinsic pontine glioma line)
# How it was run: (§1)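 For each approved drug, the growth-inhibition value is the replicate median of per-plate normalised CellTiter-Glo data. Luminescence was log2-transformed and expressed as % activity between solvent and positive control wells. Drugs were applied in triplicate at a single final concentration of about 33 μM for 7 days at 37 °C, 5% CO2 to pHGG cell lines and H9-derived neural stem cells.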
# [2] = system: DIPGX37 (H3.3 K27M diffuse intrinsic pontine glioma line)
# How it was run: as §1
# [3] = system: DIPGX7 (H3.3 K27M diffuse intrinsic pontine glioma line)
# How it was run: as §1
# [4] = system: DIPGX9 (diffuse intrinsic pontine glioma line)
# How it was run: as §1
# [5] = system: HGGX39 (paediatric high-grade glioma line)
# How it was run: as §1
# [6] = system: HGGX6 (H3.3 G34R paediatric high-grade glioma line)
# How it was run: as §1
# [7] = system: HNSC
# How it was run: as §1
# [8] = system: SUDIPGIV (diffuse intrinsic pontine glioma line)
# How it was run: as §1
# [9] = system: SUDIPGVI (diffuse intrinsic pontine glioma line)
# How it was run: as §1
# [10] = system: SUDIPGXIII (diffuse intrinsic pontine glioma line)
# How it was run: as §1
Structure (SMILES),growth inhibition [1],growth inhibition [2],growth inhibition [3],growth inhibition [4],growth inhibition [5],growth inhibition [6],growth inhibition [7],growth inhibition [8],growth inhibition [9],growth inhibition [10]
Cc1cccc(Cc2c[nH]cn2)c1C,1.63%,3.84%,4.17%,3.18%,5.48%,2.59%,4.93%,6.05%,6.15%,0.33%
CC(O)(CS(=O)(=O)c1ccc(F)cc1)C(=O)Nc1ccc(C#N)c(C(F)(F)F)c1 (stereo not given),0.345%,-1.44%,1.23%,0.462%,1.55%,0.395%,-0.177%,-0.994%,2.38%,1.16%
N.N.[Cl][Pt][Cl],-1.13%,0.384%,0.191%,0.402%,-0.146%,-3.02%,-5.11%,-3%,-1.15%,1.82%
COc1ccc(OC)c(C(O)C(C)N)c1 (stereo not given),0.864%,2.94%,-0.264%,0.24%,3.05%,1.53%,1.54%,0.0544%,3.12%,-0.103%
C/C=C(\C)C(=O)N[C@@H](c1ccccc1)[C@@H](O)C(=O)O[C@H]1C[C@@]2(O)[C@@H](OC(=O)c3ccccc3)[C@@H]3[C@]4(OC(C)=O)CO[C@@H]4C[C@H](O)[C@@]3(C)C(=O)[C@H](OC(C)=O)C(=C1C)C2(C)C,11.3%,8.35%,8.08%,23.2%,33.6%,19.9%,59.9%,37%,0.972%,4.19%
COc1cc2c(cc1OC)[C@@]13CCN4CC5=CCO[C@H]6CC(=O)N2[C@H]1[C@H]6[C@H]5C[C@H]43,-3.31%,0.569%,3.92%,0.679%,5.09%,-3.27%,19.6%,0.395%,1.58%,10.4%
CN(C)C1C(=O)C(C(N)=O)=C(O)C2(O)C(=O)C3=C(O)c4c(O)cccc4C(C)(O)C3CC12 (stereo not given),-1.53%,-2.75%,0.404%,-0.553%,1.88%,-0.661%,-1.6%,2.83%,-2.69%,-1.63%
NCC1(CC(=O)O)CCCCC1,2.13% and 0.326%,4.84% and 0.615%,3.15% and 1.16%,-0.041% and -0.903%,2.36% and -1.3%,2.04% and -2.75%,2.28% and -0.457%,1.22% and -1.85%,2.85% and -1.96%,-1.15% and -0.111%
CCC1=C[C@H]2CN3CCc4c([nH]c5ccccc45)[C@](C(=O)OC)(C2)[C@H]13,-4.07%,-1.56%,-1.78%,-1.01%,-1.76%,-3.94%,-4.27%,2.26%,-1.41%,-2.44%
Cc1cccc(C)c1NC(=O)CN1CCCC1=O,-3.64%,-1.99%,-0.96%,-1.24%,-0.565%,-3.14%,6.05%,-2.89%,-1.55%,-1.38%
COc1ccc(C(CN(C)C)C2(O)CCCCC2)cc1 (stereo not given),1.29%,1.34%,1.7%,0.288%,0.682%,-0.233%,1.61%,0.0945%,-1.13%,-0.0836%
CC(NC(C)(C)C)C(=O)c1cccc(Cl)c1 (stereo not given),-0.525%,-0.598%,-1.27%,0.229%,1.55%,0.445%,-1.56%,0.0304%,-0.145%,0.264%
C[C@@H]1O[C@@H](O[C@H]2C[C@@H](O)[C@]3(CO)[C@H]4[C@H](O)C[C@]5(C)[C@@H](C6=CC(=O)OC6)CC[C@]5(O)[C@@H]4CC[C@]3(O)C2)[C@H](O)[C@H](O)[C@H]1O,41.5%,21.1%,60.7%,26.1%,54.5%,51.4%,59.4%,60.1%,37.7%,45.3%
C=C(C)[C@@H]1[C@H]2OC(=O)[C@@H]1[C@]1(O)C[C@H]3O[C@]34C(=O)O[C@H]2[C@]14C,-0.435%,1.09%,-0.608%,0.386%,1.14%,0.986%,-1.08%,-0.711%,2.74%,0.384%
CN1C(=O)COc2c(C(=O)NC3CN4CCC3CC4)cc(Cl)cc21 (stereo not given),2.11%,3.22%,1.36%,3.07%,2.32%,3.19%,0.849%,-0.021%,3.53%,1.12%
CNC(=O)Oc1ccc2c(c1)[C@]1(C)CCN(C)[C@@H]1N2C,-0.0328%,2.09%,-0.713%,-0.267%,-1.19%,1.68%,-0.354%,-0.781%,2.19%,1.12%
O=S(=O)(F)Cc1ccccc1,0.493%,-0.634%,-0.837%,-0.877%,-0.194%,-1.52%,-0.438%,-0.0165%,1.21%,0.305%
COc1ccc(C(=O)N2CCCC2=O)cc1,0.75%,0.424%,2.24%,0.251%,-0.804%,-0.258%,0.808%,-2.06%,-5.15%,-1.15%
C#C[C@]1(O)C=C[C@H]2[C@@H]3CCC4=CC(=O)CC[C@@H]4[C@H]3CC[C@@]21CC,1.62%,0.668%,0.599%,1.55%,1.48%,3.32%,0.901%,0.673%,1.89%,0.6%
